Calls of active or inactive are those of the source.
What was measured:
[1] = binders of probe aFSTL3 on microarray, primary screen, stem cell growth factor project, biochemical, small-molecule microarray, fluorescence 635/667 (AID 1064); conditions: higher = more signal;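 further: measures binding of the biotinylated anti-FSTL3 antibody to printed compounds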
[2] = binders from COS7 lysate, DM2A8 probe, primary screen, torsin A project, cell lysate, small-molecule microarray, fluorescence 635/667 (AID 1065); conditions: higher = more signal, COS7 lysate expressing mutant human TOR1A
[3] = binders of probe aFGF2 on microarray, primary screen, stem cell growth factor project, biochemical, small-molecule microarray, fluorescence 635/667 (AID 1067); conditions: higher = more signal;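 further: measures binding of biotinylated aFGF2 protein to printed compounds on slides; z-score merges feature fluorescence and signal-to-noise across triplicate slides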
[4] = binders of probe aFGF10 on microarray, primary screen, stem cell growth factor project, biochemical, small-molecule microarray, fluorescence 635/667 (AID 1071); conditions: higher = more signal;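 further: score merges 667 nm spot intensity and signal to noise from triplicate slides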
[5] = molecular target: Neurogenic locus notch homolog protein 2 (Homo sapiens) (UniProt Q04721); experiment: Notch2 binders on small-molecule microarrays, primary screen, biochemical, small-molecule microarray, 635 nm fluorescence, stem cell growth factors (AID 1073); conditions: Notch2 binding, higher = more signal
[6] = molecular target: Pro-neuregulin-1, membrane-bound isoform (Homo sapiens) (UniProt Q02297); experiment: NRG1 binders on small-molecule microarrays, primary screen, psychiatric disease protein project, biochemical, small-molecule microarray, fluorescence 635/667 (AID 1075); conditions: NRG1 binding, 635 nm fluorescence, higher = more signal;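 further: score combines 667 nm spot fluorescence with signal to noise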
[7] = tested on: Neuregulin-1 EGF-like domain; experiment: binders of neuregulin-1 EGF-like domain, primary screen, biochemical, small-molecule microarray, 635 nm fluorescence (AID 1081); conditions: small-molecule microarray binding, higher = more signal;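 further: binding of the protein to compounds printed on small-molecule microarray slides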
[8] = FRG1 promoter luciferase signal modulators, primary screen, FRG1 inhibition for FSHD, cell-based, C2C12 myotubes, firefly/Renilla luciferase, luminescence (AID 1084); conditions: higher = more signal, called active from +8 up or from −8 down
[9] = binders of probe aFST on microarray, primary screen, stem cell growth factor project, biochemical, small-molecule microarray, fluorescence 635/667 (AID 1086); conditions: higher = more signal;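 further: score merges 667 nm fluorescence with signal-to-noise of each printed compound spot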
[10] = binders of probe aHhip on microarray, primary screen, stem cell growth factor project, biochemical, small-molecule microarray, fluorescence 635/667 (AID 1087); conditions: higher = more signal;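 further: score merges spot fluorescence at 667nm with spot signal to noise ratio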
[11] = tested on: PRMT1 (protein arginine N-methyltransferase 1); experiment: PRMT1 binders on small-molecule microarrays, primary screen, biochemical, small-molecule microarray, 635 nm fluorescence (AID 1088); conditions: small-molecule microarray binding, higher = more signal;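 further: binding of Prmt1 protein to compounds spotted on small-molecule microarray slides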
[12] = yeast growth modulation, basal conditions, primary screen, YJM789 clinical isolate, OD600, 24 h (AID 1089);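 further: growth of clinical yeast isolate S. cerevisiae YJM 789 seeded 1000 cells per well; test concentration not given here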; conditions: S. cerevisiae YJM789 growth, higher = more signal, called active from +8 up or from −8 down
[13] = fission yeast growth modulation, primary screen, strain 972, OD600, 24 h, no modulator (AID 1090);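 further: basal condition with compound alone and no growth modifier present; test concentration not given here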; conditions: S. pombe 972 growth, higher = more signal, called active from +8 up or from −8 down
[14] = S. cerevisiae growth modulation with rapamycin, primary screen, strain BY4716, OD600, 96 h (AID 1091); conditions: higher = more signal, called active from +8 up or from −8 down; further: test concentration not given here
[15] = molecular target: Torsin-1A-interacting protein 2 (Homo sapiens) (UniProt Q8NFQ8); experiment: LULL1 binders on small-molecule microarray, primary screen, cell lysate, human LULL1 lysate, 635/667 nm fluorescence (AID 1092); conditions: hLULL1 lysate binding, 635 nm fluorescence, higher = more signal;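 further: probe is lysate of COS7 cells overexpressing human LULL1; score merges per-feature 667 nm fluorescence with signal-to-noise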
[16] = E. coli growth modulation, two-sided OD650, primary screen, E. coli filamentation project, strain DRC41, 24 h (AID 1093); conditions: OD650, 24 h, higher = more signal, called active from +8 up or from −8 down;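 further: MC1000 strain lacking acrAB efflux and sulA so SOS filamentation is blocked; test concentration not given here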
[17] = small-molecule microarray binders of probe aLefty2, primary screen, biochemical, biotinylated probe, 635/667 nm fluorescence (AID 1094); conditions: higher = more signal;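 further: score merges spot fluorescence near 667 nm with spot signal-to-noise ratio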
[18] = tested on: Noggin (protein binding on small-molecule microarray); experiment: Noggin binders on small-molecule microarray, primary screen, biochemical, 635/667 nm fluorescence (AID 1095); conditions: 635 nm fluorescence, higher = more signal;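 further: score merges 667 nm feature fluorescence with signal to noise over triplicate slides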
[19] = molecular target: Neurogenic locus notch homolog protein 3 (Homo sapiens) (UniProt Q9UM47); experiment: NOTCH3 binders on small-molecule microarray, primary screen, biochemical, 635/667 nm fluorescence (AID 1096); conditions: NOTCH3 binding, 635 nm fluorescence, higher = more signal
[20] = small-molecule microarray binders of probe aEGFR, primary screen, biochemical, biotinylated probe, 635/667 nm fluorescence (AID 1097); conditions: higher = more signal;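 further: probe is a biotinylated anti-EGFR antibody binding compounds printed on slides; score combines fluorescence near 667 nm and signal to noise of each spot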

Chain of Torsin-1A-interacting protein 2 (Homo sapiens) (Q8NFQ8 whole entry, looked up): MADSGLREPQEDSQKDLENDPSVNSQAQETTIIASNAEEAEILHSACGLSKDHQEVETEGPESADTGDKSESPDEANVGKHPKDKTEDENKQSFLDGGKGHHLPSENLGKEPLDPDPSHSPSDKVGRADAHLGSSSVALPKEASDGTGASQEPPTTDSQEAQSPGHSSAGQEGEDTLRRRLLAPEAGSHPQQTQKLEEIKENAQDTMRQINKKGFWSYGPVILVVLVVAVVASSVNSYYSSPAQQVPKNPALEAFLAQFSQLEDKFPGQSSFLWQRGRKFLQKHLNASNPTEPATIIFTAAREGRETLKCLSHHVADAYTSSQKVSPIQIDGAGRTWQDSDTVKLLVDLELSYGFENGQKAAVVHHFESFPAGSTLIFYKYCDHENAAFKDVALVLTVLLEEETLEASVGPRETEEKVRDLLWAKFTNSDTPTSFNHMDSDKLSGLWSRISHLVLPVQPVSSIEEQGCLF
Chain of Neurogenic locus notch homolog protein 3 (Homo sapiens) (Q9UM47 whole entry, looked up): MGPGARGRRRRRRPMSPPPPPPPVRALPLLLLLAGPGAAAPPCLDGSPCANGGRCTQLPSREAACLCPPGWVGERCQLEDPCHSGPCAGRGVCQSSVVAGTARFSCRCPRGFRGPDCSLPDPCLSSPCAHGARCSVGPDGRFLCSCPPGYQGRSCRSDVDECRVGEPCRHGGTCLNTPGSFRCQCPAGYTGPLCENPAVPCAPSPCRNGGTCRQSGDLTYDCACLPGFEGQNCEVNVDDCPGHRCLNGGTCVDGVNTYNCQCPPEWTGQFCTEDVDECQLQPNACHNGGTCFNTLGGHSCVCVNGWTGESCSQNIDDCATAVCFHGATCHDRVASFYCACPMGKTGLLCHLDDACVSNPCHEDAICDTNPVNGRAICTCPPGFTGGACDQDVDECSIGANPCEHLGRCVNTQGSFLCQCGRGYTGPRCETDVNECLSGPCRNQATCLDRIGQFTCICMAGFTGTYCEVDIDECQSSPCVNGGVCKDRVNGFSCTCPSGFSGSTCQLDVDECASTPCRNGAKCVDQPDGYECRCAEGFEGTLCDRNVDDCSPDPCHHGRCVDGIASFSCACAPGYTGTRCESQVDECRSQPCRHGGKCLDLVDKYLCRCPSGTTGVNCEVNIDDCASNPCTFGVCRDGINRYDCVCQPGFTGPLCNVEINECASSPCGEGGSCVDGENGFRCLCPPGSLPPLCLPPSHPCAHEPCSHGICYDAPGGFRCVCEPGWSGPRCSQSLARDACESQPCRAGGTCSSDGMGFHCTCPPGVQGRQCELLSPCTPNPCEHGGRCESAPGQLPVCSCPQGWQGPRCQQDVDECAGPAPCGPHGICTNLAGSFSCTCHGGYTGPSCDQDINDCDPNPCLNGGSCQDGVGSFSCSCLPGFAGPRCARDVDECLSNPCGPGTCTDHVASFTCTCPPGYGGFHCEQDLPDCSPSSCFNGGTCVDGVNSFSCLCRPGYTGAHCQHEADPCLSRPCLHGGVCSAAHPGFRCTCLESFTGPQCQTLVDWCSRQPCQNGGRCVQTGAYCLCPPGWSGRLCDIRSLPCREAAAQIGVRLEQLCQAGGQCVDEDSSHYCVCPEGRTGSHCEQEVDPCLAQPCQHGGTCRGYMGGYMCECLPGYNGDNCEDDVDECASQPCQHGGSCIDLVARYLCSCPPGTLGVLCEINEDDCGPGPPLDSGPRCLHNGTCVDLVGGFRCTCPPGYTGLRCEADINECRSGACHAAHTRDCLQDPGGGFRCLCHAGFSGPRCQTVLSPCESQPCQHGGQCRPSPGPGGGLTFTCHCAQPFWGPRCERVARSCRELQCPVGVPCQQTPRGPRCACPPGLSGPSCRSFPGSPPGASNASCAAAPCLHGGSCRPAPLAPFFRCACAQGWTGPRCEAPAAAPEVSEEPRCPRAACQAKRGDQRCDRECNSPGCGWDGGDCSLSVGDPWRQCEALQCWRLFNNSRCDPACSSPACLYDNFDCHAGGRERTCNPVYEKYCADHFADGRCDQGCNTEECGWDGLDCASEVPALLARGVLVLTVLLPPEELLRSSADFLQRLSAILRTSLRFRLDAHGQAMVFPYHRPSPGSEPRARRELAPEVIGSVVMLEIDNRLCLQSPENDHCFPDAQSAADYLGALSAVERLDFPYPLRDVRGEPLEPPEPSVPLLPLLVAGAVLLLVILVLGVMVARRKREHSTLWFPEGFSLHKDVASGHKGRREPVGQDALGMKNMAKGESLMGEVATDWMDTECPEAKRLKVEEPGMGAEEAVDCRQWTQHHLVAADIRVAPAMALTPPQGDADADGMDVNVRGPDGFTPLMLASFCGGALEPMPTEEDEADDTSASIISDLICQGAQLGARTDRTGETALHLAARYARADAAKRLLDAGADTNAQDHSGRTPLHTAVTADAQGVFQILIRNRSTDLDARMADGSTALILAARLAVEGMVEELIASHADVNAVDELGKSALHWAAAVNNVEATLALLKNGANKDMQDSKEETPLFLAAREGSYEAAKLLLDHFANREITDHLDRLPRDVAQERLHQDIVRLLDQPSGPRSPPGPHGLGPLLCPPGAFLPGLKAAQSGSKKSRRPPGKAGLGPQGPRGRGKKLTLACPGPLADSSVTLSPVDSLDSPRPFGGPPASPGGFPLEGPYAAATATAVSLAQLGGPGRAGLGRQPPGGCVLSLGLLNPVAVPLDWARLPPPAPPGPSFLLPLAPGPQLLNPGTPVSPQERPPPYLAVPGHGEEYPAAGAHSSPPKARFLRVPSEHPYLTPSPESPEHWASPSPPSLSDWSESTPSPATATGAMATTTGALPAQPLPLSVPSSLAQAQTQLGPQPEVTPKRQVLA
Chain of Pro-neuregulin-1, membrane-bound isoform (Homo sapiens) (Q02297 whole entry, looked up, the tested form may be a part, canonical isoform): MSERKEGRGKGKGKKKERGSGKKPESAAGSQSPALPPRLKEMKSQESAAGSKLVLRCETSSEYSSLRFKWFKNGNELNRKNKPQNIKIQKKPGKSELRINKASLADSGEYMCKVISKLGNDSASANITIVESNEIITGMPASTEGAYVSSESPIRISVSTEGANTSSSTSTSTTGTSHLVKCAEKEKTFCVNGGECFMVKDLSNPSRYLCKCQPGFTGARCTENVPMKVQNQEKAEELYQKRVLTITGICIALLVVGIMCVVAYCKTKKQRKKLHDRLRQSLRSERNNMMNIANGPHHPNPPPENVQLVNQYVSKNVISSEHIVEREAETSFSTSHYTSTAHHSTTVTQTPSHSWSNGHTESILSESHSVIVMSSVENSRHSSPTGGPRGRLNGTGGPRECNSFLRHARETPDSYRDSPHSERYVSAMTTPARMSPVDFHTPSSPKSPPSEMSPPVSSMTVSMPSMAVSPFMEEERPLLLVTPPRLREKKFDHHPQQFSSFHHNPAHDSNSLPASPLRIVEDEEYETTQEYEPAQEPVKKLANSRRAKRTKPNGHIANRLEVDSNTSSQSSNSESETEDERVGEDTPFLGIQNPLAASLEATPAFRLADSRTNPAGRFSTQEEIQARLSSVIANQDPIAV

| SMILES | composite z-score [1] | composite z-score [2] | composite z-score [3] | composite z-score [4] | composite z-score [5] | composite z-score [6] | composite z-score [7] | z-score [8] | composite z-score [9] | composite z-score [10] | composite z-score [11] | z-score [12] | z-score [13] | z-score [14] | composite z-score [15] | z-score [16] | composite z-score [17] | composite z-score [18] | composite z-score [19] | composite z-score [20] |
| --- | --- | --- | --- | --- | --- | --- | --- | --- | --- | --- | --- | --- | --- | --- | --- | --- | --- | --- | --- | --- |
| O=C1[C@H]2[C@H]3[C@H](O)[C@H](O)CC(=NOC[C@@H](O)COCc4ccco4)[C@@H]3CC[C@H]2C(=O)N1C[C@@H]1CCCO1 | -0.861 | 2.29 | -0.213 | -0.32 | -0.323 | -0.271 | 1.22 | -0.218 (inactive) | -0.14 | 0.0139 | 1.37 | 0.715 (inactive) | 1.01 (inactive) | 0.714 (inactive) | -0.239 | 1.05 (inactive) | -0.0732 | 0.997 | 0.395 | -0.344 |
| O=C(C=Cc1ccc2c(c1)OCO2)c1ccc(F)cc1 | -0.0346 | 0.668 | 0.0173 | 0.3 | -0.207 | -0.204 | -0.0248 | 0.964 (inactive) | 0.348 | -0.0994 | -0.458 | -0.935 (inactive) | -15.1 (active) | 3.87 (inactive) | -0.779 | 0.704 (inactive) | -0.132 | 0.87 | 0.142 | 0.131 |
| CCOC(=O)[C@H](Cc1ccccc1)NC(=O)CCC1CC(OC(=O)NCc2ccc3c(c2)OCO3)CC2(CCCC(COC(=O)NCCc3ccccc3OC)O2)O1 (stereo not given in full) | -0.259 | 0.058 | -0.147 | 0.471 | 1.26 | 1.04 | 1.1 | 1.04 (inactive) | 0.569 | 0.141 | 1.49 | 0.163 (inactive) | 1.07 (inactive) | 1.52 (inactive) | 2.67 | -0.324 (inactive) | -0.112 | 0.679 | 1.08 | 0.0287 |
| CCOC(=O)[C@H](Cc1ccccc1)NC(=O)OC1CC(CCC2CC(CC)=NO2)OC2(CCCC(COC(=O)NCCC(C)C)O2)C1 (stereo not given in full) | -0.436 | -0.235 | -0.0692 | 0.354 | 0.165 | 0.418 | 0.86 | 0.309 (inactive) | -0.0729 | -0.218 | 1.19 | -0.764 (inactive) | 0.595 (inactive) | 0.344 (inactive) | 1.44 | 1.11 (inactive) | -0.147 | 0.322 | -0.0258 | -0.0721 |
| COc1ccc(C#C[C@@H]2C=C[C@H](OC(C)=O)[C@@H](COC(C)=O)O2)cc1 | -0.068 | 0.101 | -0.0769 | 0.288 | 0.395 | 0.198 | -0.0975 | 0.742 (inactive) | -0.0985 | -0.191 | 0.474 | -0.551 (inactive) | -2.35 (inactive) | -0.451 (inactive) | 0.387 | 1.04 (inactive) | 0.0164 | 0.622 | 0.493 | -0.122 |
| CCc1cc2c(nc1CC)CCN(CCC(C)=NO[C@H](C)c1cn([C@@H]3COC[C@H]3O)nn1)C2 | -0.141 | -0.0699 | -0.0015 | 0.0444 | 0.199 | -0.174 | -0.365 | -0.0345 (inactive) | 0.224 | -0.0994 | -0.104 | 0.485 (inactive) | 0.308 (inactive) | 0.668 (inactive) | -0.179 | -0.216 (inactive) | -0.0936 | 0.0613 | 0.551 | 0.0004 |
| CCOC(=O)NN=C1C[C@@H](O)[C@@H](O)[C@@H]2[C@@H]3C(=O)N(Cc4ccccc4)C(=O)[C@@H]3CC[C@H]12 | -0.276 | 0.695 | -0.124 | 0.164 | 0.287 | -0.0283 | -0.699 | 1.08 (inactive) | 0.0387 | -0.223 | -0.278 | -0.907 (inactive) | -0.524 (inactive) | -1.33 (inactive) | -0.308 | -0.127 (inactive) | -0.138 | 0.0448 | -0.0518 | -0.0387 |
| O=c1n(Cc2cc3c(cc2Cl)OCO3)c(=O)n2n1CC[C@@H]1C(=NOC[C@@H](O)COCc3ccco3)[C@H]3O[C@H]3[C@@H](O)[C@@H]12 | -0.247 | 0.28 | -0.0878 | 0.217 | 0.169 | -0.112 | 0.0421 | 0.0388 (inactive) | -0.142 | 0.0398 | 0.101 | 1.52 (inactive) | 0.807 (inactive) | 1.24 (inactive) | 0.177 | 0.283 (inactive) | -0.286 | 0.323 | 0.667 | -0.0976 |
| O=C(NN=C1C[C@@H](O)[C@@H](O)[C@@H]2[C@@H]3C(=O)N(C4CCCCC4)C(=O)[C@@H]3CC[C@@H]12)OCc1ccccc1 | -0.107 | 0.2 | -0.0667 | 0.0505 | -0.103 | -0.32 | -0.235 | 0.448 (inactive) | 0.818 | -0.16 | -0.492 | 0.313 (inactive) | -0.452 (inactive) | -0.157 (inactive) | -0.181 | 0.572 (inactive) | -0.372 | -0.248 | 0.256 | -0.0262 |
| COc1ccc(COC(=O)NN=C2C[C@@H](O)[C@@H](O)[C@@H]3[C@@H]4C(=O)N(Cc5ccccc5)C(=O)[C@@H]4CC[C@H]23)cc1 | 1.51 | 0.111 | -0.0574 | 0.009 | -0.234 | -0.318 | -0.411 | 0.319 (inactive) | 1.39 | -0.284 | 0.413 | -0.457 (inactive) | -0.619 (inactive) | -1.17 (inactive) | 0.739 | -0.289 (inactive) | 0.287 | -1.24 | -0.0524 | -0.13 |

Reference: PubChem BioAssay
